Compound activity as filed in PubChem.
CYP2C9 activ = CYP2C9 (human) activation; 96,000 compounds, 1.4% hits; recombinant CYP2C9, luciferin-H conversion, luminescence; stronger effect = higher value; factor 1 = untreated enzyme, 0 = blocked; AID 1024; activation factor at 5 µM; P11712;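 active = activation factor of 2 or more for CYP2C9 at a 5 µM dose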;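 also: 0 = sulfaphenazole-blocked wells and 1 = vehicle-only wells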
CYP2C19 activ = cytochrome P450 2C19 (human) activation | 96,000 tested, under 10 active | recombinant CYP2C19, luciferin-H EGE luminescence; stronger effect = higher value; 0 = fully inhibited enzyme, 1 = untreated enzyme | activation factor at 5 µM;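 active = activation factor of at least 2 at 5 µM in the primary screen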;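 also: 0 = wells with 2.5 mM tranylcypromine and 1 = vehicle-only wells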
CYP2C19 inhib = human CYP2C19 inhibition; CYP2C19 Supersomes, luciferin-H EGE luminescence, 30 min; inhibition, % at 5 µM; 96,000 compounds, 21% hits; AID 778;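 active = CYP2C19 inhibition above a set limit at 5 µM in the primary screen, cut at about 50% in these data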;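 also: plate controls were negative control wells for no effect and 2.5 mM tranylcypromine positive control for full effect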
CD11b adhes enh = CD11b/CD18-fibrinogen binding enhancement; K562 CD11b/CD18 adhesion to fibrinogen, ATPlite luminescence; AID 1499; 93,000 compounds, 0.07% hits; activation, % at 10 µM;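 active = 10 µM primary screen giving 50% or more activity, confirmed by 40% or more on retest at that dose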
Target sequence (P05107 whole entry, looked up, other chains not shown): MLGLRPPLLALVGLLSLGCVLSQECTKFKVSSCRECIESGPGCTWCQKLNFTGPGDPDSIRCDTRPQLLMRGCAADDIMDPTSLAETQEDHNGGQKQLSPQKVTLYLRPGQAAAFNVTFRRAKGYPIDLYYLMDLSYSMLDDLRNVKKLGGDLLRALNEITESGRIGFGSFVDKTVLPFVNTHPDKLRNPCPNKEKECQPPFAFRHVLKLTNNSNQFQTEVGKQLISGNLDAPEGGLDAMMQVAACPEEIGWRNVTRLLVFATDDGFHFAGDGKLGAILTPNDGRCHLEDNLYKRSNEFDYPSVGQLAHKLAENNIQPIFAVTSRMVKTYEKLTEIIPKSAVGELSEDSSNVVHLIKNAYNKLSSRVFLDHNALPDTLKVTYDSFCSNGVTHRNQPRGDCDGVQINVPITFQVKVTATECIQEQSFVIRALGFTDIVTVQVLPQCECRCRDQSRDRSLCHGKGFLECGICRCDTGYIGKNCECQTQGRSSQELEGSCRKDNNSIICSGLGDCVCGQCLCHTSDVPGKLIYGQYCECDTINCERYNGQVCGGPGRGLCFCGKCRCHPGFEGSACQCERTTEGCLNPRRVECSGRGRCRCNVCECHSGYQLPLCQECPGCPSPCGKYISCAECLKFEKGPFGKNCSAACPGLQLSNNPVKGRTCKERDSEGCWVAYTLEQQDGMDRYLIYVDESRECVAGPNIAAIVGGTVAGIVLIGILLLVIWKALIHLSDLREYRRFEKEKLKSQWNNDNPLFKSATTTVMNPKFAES
CD11b adhes inh = blocks human CD11b/CD18 adhesion to fibrinogen; P05107+P11215; K562 CD11b/CD18 adhesion to fibrinogen, ATPlite luminescence; Mn2+ added to activate the integrin; inhibition, % at 10 µM; 93,000 compounds, 0.54% hits; AID 1497;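 active = primary inhibition of 50% or more at 10 µM, then 40% or more on retest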
CYP2C9 inh = inhibitors of human CYP2C9; P11712; 96,000 compounds, 20% hits; inhibition, % at 5 µM; CYP2C9 Supersomes, luciferin-H conversion, luminescence; AID 777;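 active = blocking of liver enzyme CYP2C9 beyond about 50% at 5 µM, limit read from the data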
* marks the source's active call; other numbers are inactive results; nt = no result given. The list is not random: actives were taken first. Their share in the collection is about 28%.

SMILES | CYP2C9 activ | CYP2C19 activ | CYP2C19 inhib | CD11b adhes enh | CD11b adhes inh | CYP2C9 inh
CS(=O)(=O)N1CCc2cc(C(=O)OCC(=O)c3ccccc3)ccc21 | 1.1 | 1.1 | -11 | -5 | -24 | -10
CSc1nnc2c3ccccc3n(CCc3ccccc3)c2n1 | 0.9 | 0.4 | 61* | -3 | -12 | 9
CN(C)S(=O)(=O)NCc1ccc2c(c1)OCO2 | 0.7 | 0.3 | 69* | -4 | -5 | 30
CC1Cc2ccccc2N1C(=O)c1cnc2sccn2c1=O (configuration not stated) | 1.2 | 1.1 | -12 | -5 | 5 | -19
C=CCn1c(SCC(=O)Nc2c(C)cccc2C)nnc1-c1ccncc1 | 0.8 | 0.3 | 72* | -1 | 1 | 24
CCCn1c(SCC(=O)Nc2c(C)cccc2CC)nnc1C(C)C | 1.1 | 0.8 | 17 | -1 | -3 | -12
O=C(Oc1cc(-c2ccccc2)no1)c1ccc(F)cc1 | 1.1 | 1.2 | -16 | 4 | -18 | -10
O=C1c2ccccc2C(=O)N1CCc1nc2ccccc2c(=O)n1Cc1ccco1 | 0.2 | 0.1 | 93* | -4 | -4 | 80*
C[N+]12CCCCC1C(COC(=O)c1ccc3c(c1)OCO3)CCC2 (configuration not stated) | 1.3 | 0.9 | 7 | -4 | -6 | -29
O=C(NCCCn1ccnc1)c1ccc(Br)c(S(=O)(=O)N2CCOCC2)c1 | 0.1 | 0.5 | 53* | nt | nt | 95*
CCOc1ccc(C(=O)N/N=C(\c2ccccc2)c2ccccn2)cc1 | 1.1 | 0.7 | 26 | 88 | 2 | -13
CN1CSC2=C(C#N)C(c3cccc(OCc4ccccc4)c3)CC(=O)N2C1 (configuration not stated) | 0.2 | 0.8 | 18 | 2 | 6 | 84*
COc1ccc2[nH]c(=O)c(CN(C(=O)NC3CCCCC3)C3CCCC3)cc2c1 | 0.7 | 0.8 | 18 | -2 | -8 | 31
COc1ccc(CNC(=O)CCCn2c(SCC#N)nc3cc4c(cc3c2=O)OCO4)cc1 | 0.2 | 0.5 | 54* | nt | nt | 80*
Clc1ccc(Cl)c(OCc2cc(-c3ccccc3Cl)on2)c1 | 1.4 | 0.7 | 28 | nt | nt | -41
FC(F)(F)c1ccc(Sc2nnc(-c3cccs3)n2CC2CCCO2)nc1 (configuration not stated) | 0.5 | 0.1 | 91* | 1 | -29 | 52*
O=C(CC1C(=O)NC2CCCCC2N1C(=O)c1ccc(F)cc1)Nc1ccccc1 (configuration not stated) | 0.4 | 0.7 | 35 | -3 | -1 | 56*
COc1cccc(OCCCCCCN2CCOCC2)c1 | 0.7 | 0.5 | 54* | 1 | -10 | 29
CCCC1COC(Cn2cncn2)(c2ccc(C)cc2)O1 (configuration not stated) | 0.5 | 0.4 | 58* | 8 | -4 | 49
CCOC(=O)N(C)c1ccc(C(O)(C(F)(F)F)C(F)(F)F)cc1 | 0.5 | 0.6 | 39 | 6 | -29 | 47
CCNC(=O)OCC(CC)NC(=O)OCC(C)C (configuration not stated) | 1.4 | 1 | 4 | -4 | 3 | -39
O=S(=O)(NCc1cccs1)c1cccc(S(=O)(=O)N2CCCCC2)c1 | 0.8 | 0.5 | 52* | -1 | 6 | 21
CC(=O)c1c(C)[nH]c(C(=O)OCC(=O)Nc2cc(C(F)(F)F)ccc2N2CCOCC2)c1C | 0.4 | 0.7 | 35 | 5 | 3 | 58*
O=C(Nc1cccnc1)C1(c2ccc(Cl)cc2)CCCC1 | 0.7 | 0.2 | 81* | -1 | -9 | 33
CN(C)c1ccc(C2N(C(=O)N3CCOCC3)CCN2S(=O)(=O)c2ccccc2)cc1 (configuration not stated) | 0.9 | 0.9 | 10 | -5 | 3 | 5
SMILES | CYP2C9 activ | CYP2C19 activ | CYP2C19 inhib | CD11b adhes enh | CD11b adhes inh | CYP2C9 inh
CC(=O)NCCn1c(SCC(=O)NCCC2=CCCCC2)nc2ccccc2c1=O | 0.8 | 0.7 | 31 | 1 | 14 | 20
Cc1ccc(-n2nc(C)c3c2OC(N)=C(C#N)C3c2ccncc2)cc1 (configuration not stated) | 0.8 | 0.6 | 42 | 3 | -1 | 16
CN=c1scc(C)n1/N=C/c1ccc2c(c1)OCO2 | 0.9 | 0.8 | 17 | -2 | 2 | 10
Cc1ccc(NC(=S)N(Cc2cccs2)Cc2cc3cccc(C)c3[nH]c2=O)cc1 | nt | nt | nt | 24 | 4 | nt
COc1ccccc1N1CCN(C(=O)c2nn(-c3ccccc3OC)c(=O)c3ccccc23)CC1 | 0.4 | 0.5 | 49 | -4 | 33 | 58*
COc1ccccc1C(=O)O/N=C(/C)c1ccc(N2C(=O)C3CCCCC3C2=O)cc1 (configuration not stated) | 3.3* | 0.5 | 54* | 0 | 22 | -227
O=C1C(NS(=O)(=O)c2ccc(Cl)cc2)=C(N2CCCCC2)C(=O)c2ccccc21 | nt | nt | nt | 2 | 29 | nt
CCNC(=S)NNC(=O)c1cc(-c2cccc(OCC)c2)nc2ccccc12 | 0.2 | 0.6 | 38 | -5 | 31 | 84*
CS(=O)(=O)N(CC(=O)NCc1ccco1)Cc1ccc(Cl)cc1 | 0.7 | 0.4 | 58* | 1 | 0 | 34
CC(C)C(CCN1C(=O)CCC1=O)C1CCOC(C)(C)C1 (configuration not stated) | 0.9 | 1 | 1 | nt | nt | 9
CCn1c(SCC(=O)NC(C)(C)C)nnc1-c1ccccn1 | 0.8 | 0.3 | 73* | 2 | -24 | 23
Cc1ccc(S(=O)(=O)NCC(c2ccccc2)N2CCN(CCC#N)CC2)cc1 (configuration not stated) | 1 | 0.2 | 76* | 1 | -10 | 2
CCN(C(=O)COC(=O)c1cc(-c2cccc3ccccc23)nc2ccccc12)C1CCS(=O)(=O)C1 (configuration not stated) | nt | nt | nt | 22 | 10 | nt
COCC(O)CSc1nc(C)[nH]c1[N+](=O)[O-] (configuration not stated) | 1.2 | 1.1 | -10 | -1 | -27 | -19
CN(c1nc2c(c(=O)n(C)c(=O)n2C)n1CC(=O)c1ccccc1)C1CCCCC1 | 0.3 | 0.5 | 46 | 1 | -2 | 66*
CCOC(=O)C1=C(C)NC2=C(C(=O)CC(c3ccc(OC)c(OC)c3)C2)C1c1ccc(C)o1 (configuration not stated) | 0.4 | 0.8 | 19 | -1 | 8 | 59*
COc1ccc2ccccc2c1CN1CCN(C)CC1 | 0.9 | 1 | 3 | -1 | -20 | 11
COC(=O)C1=C(C)NC(C)=C(C(=O)OC)C1c1ccc(N(C)C)cc1 | 0.3 | 0.2 | 84* | 1 | -14 | 70*
COCCNC(=O)Cn1nc(C(F)(F)F)cc1C | 0.9 | 1 | -1 | -6 | -6 | 6
C=CCn1c(SCC(=O)Nc2cc(C)nn2-c2ccccc2)nnc1C1CCCCC1 | 0.6 | 0.3 | 66* | 8 | 14 | 42
COCc1cc(C)nc(NCCc2ccccc2)c1C#N | 1 | 0.5 | 52* | 4 | -9 | 4
